Sampled rows, rich in hits. Any-hit rate of the full collection: about 2.8%.
KKLEB cytotox: CF airway cell cytotoxicity counter-screen | AID 602141 | 0.36% of 360,000 active | activity change (cytotoxicity), % at 5 µM | KKLEB CF airway cells viability, ATPlite luminescence, overnight; hits give low values; cells stimulated with P. aeruginosa culture filtrate;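 active means corrected activity change at or below -50% at 5 µM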
Peg3 prom inh: reduces Peg3 promoter-driven luciferase expression in HeLa; HeLa PEG-Prom luciferase reporter, luminescence, overnight; inhibition, % at 20 µM; 1.7% of 360,000 active; AID 588405;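 active means inhibition of at least 50% at 20 µM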
TRPM1 prom inh: MITF TRPM1 promoter inhibition in SK-MEL-5 cells. SK-MEL-5 TRPM1 promoter luciferase, 24 h. inhibition, % at 12.5 µM. 0.83% of 330,000 active. AID 488899;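 active means mean inhibition across replicates of 60% or more, whatever share of single replicates reaches that level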
Shn3 inh set2: reduces Shn3 3'UTR luciferase signal in osteoblasts; inhibition, % at 12.5 µM; AID 588674; 0.52% of 360,000 active; Clone20 osteoblast Shn3 3'UTR firefly luciferase, 24 h;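 active means mean inhibition of at least 75% with every replicate also reaching 75%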;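 further: 0% = median of neutral control wells and 100% = pilot-screen positive control compound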
CF NFkB block: blocks PAF-induced NF-kB reporter in cystic fibrosis cells | inhibition, % at 5 µM | KKLEB NF-kB-GFP reporter, GFP fluorescence overnight | 0.86% of 360,000 active;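 active means at least 50% inhibition at 5 µM, scaled per plate between neutral and stimulator controls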;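 further: PAF is a Pseudomonas aeruginosa culture filtrate used as stimulus; plate controls were PAF-stimulated DMSO wells for no effect and unstimulated DMSO wells for full effect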
HIF-2a inh: HIF-2a inhibition | AID 624352 | 0.72% of 360,000 active | inhibition, % at 18.8 µM | 786-0 RCC cells HIF-2a reporter, luciferase luminescence, overnight;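 active means inhibition of the luminescence signal of 40% or more relative to plate controls, in a single-dose primary screen at 18.75 µM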
Numbers without * were called inactive.

`Cc1cc(C)n(-c2ccc(NN=C(C#N)C#N)cc2)n1` gave KKLEB cytotox -2, Peg3 prom inh -2, TRPM1 prom inh 7, Shn3 inh set2 11, CF NFkB block 76* and HIF-2a inh 3.
Screening CC(=O)C1CCC2(O)C3CCC4=CC(=O)CCC4(C)C3CCC12C (stereo not drawn) returned KKLEB cytotox 4, Peg3 prom inh -5, TRPM1 prom inh 4, Shn3 inh set2 -2, CF NFkB block 13 and HIF-2a inh 4.
CC[n+]1c(/C=C/C=C/c2ccc(N(C)C)cc2)sc2ccccc21 was read as KKLEB cytotox 18, Peg3 prom inh 65*, TRPM1 prom inh 71*, Shn3 inh set2 84, CF NFkB block -26 and HIF-2a inh -19.
Screening CCOC(=O)[C@]12Cc3cc(OC)ccc3[C@H]1N(Cc1ccccc1)C(=O)c1ccccc12 returned KKLEB cytotox 6, Peg3 prom inh 17, TRPM1 prom inh 6, Shn3 inh set2 -8, CF NFkB block 6 and HIF-2a inh 5.
O=c1[nH]c2ccccc2n1C1CCN(C(c2cc3ccccc3o2)c2nnnn2Cc2ccccc2)CC1 (stereo not drawn) was read as KKLEB cytotox -96*, Peg3 prom inh 93*, Shn3 inh set2 29, CF NFkB block 82* and HIF-2a inh -22.
For CCN(CC)S(=O)(=O)c1ccc(C(=O)NC2CN3CCC2CC3)cc1 (stereo not drawn) the results were KKLEB cytotox 2, Peg3 prom inh 0, TRPM1 prom inh -18, Shn3 inh set2 -6, CF NFkB block 12 and HIF-2a inh 4.
COc1ccc(-n2c(O)c(/C=C3\C=Nc4ccc(Br)cc43)c(=O)[nH]c2=O)cc1 was read as KKLEB cytotox 2, Peg3 prom inh 39, TRPM1 prom inh 6, Shn3 inh set2 12, CF NFkB block 19 and HIF-2a inh 31.
For C1CCC(NC2CCCCC2)CC1 the results were KKLEB cytotox 11, Peg3 prom inh 10, TRPM1 prom inh -2, Shn3 inh set2 5, CF NFkB block -9 and HIF-2a inh -2.
For CN(C)c1ccc(/C=C/c2cc[n+](C)c3ccccc23)cc1 the results were KKLEB cytotox 2, Peg3 prom inh 31, TRPM1 prom inh 82*, Shn3 inh set2 81, CF NFkB block -114 and HIF-2a inh -11.
Cn1ncnc2c(=O)n(C)c(=O)nc1-2 was read as KKLEB cytotox -97*, Peg3 prom inh 105*, TRPM1 prom inh 103*, Shn3 inh set2 97*, CF NFkB block 102* and HIF-2a inh 82*.
CCOc1ccc(-c2cc(C)[n+](CCO)c(-c3ccc(OCC)cc3)c2)cc1 was read as KKLEB cytotox -13, Peg3 prom inh -2, TRPM1 prom inh 63*, Shn3 inh set2 16, CF NFkB block -2 and HIF-2a inh 13.
`COc1ccc2[nH]c(C)c(CCNCc3cc(OC)c(OC)c(OC)c3)c2c1` gave KKLEB cytotox 18, Peg3 prom inh 4, TRPM1 prom inh 10, Shn3 inh set2 44, CF NFkB block 7 and HIF-2a inh 16.
C[C@]12CCC3C(CC[C@H]4C[C@H](O)CC[C@]34C)C1CCC2=O (stereo partly drawn) was read as KKLEB cytotox -1, Peg3 prom inh 21, TRPM1 prom inh 2, Shn3 inh set2 86*, CF NFkB block -15 and HIF-2a inh 5.
N#CC(C#N)=NNc1ccc(-n2ccc(C(F)(F)F)n2)cc1 was read as KKLEB cytotox -46, Peg3 prom inh 21, TRPM1 prom inh 42, CF NFkB block 79* and HIF-2a inh -21.
C=C(C)[C@@]12OC3(c4ccccc4)O[C@@H]1C1[C@@H]4O[C@]4(CO)[C@@H](O)[C@]4(O)C(=O)C(C)=C[C@H]4[C@@]1(O3)[C@H](C)[C@H]2OC(=O)/C=C/C=C/c1ccccc1 (stereo partly drawn) was read as KKLEB cytotox -53*, Peg3 prom inh 100*, TRPM1 prom inh 9, Shn3 inh set2 -12, CF NFkB block 54* and HIF-2a inh -7.
Screening O=C(CN1CCOCC1)c1cccc2ccccc12 returned KKLEB cytotox -9, Peg3 prom inh 14, TRPM1 prom inh 5, Shn3 inh set2 -8, CF NFkB block 6 and HIF-2a inh -1.
For COC(=O)C1=C(c2ccc3ccccc3c2)C[C@@H]2CC[C@H]1N2C the results were KKLEB cytotox 8, Peg3 prom inh -14, TRPM1 prom inh 3, Shn3 inh set2 -16, CF NFkB block 7 and HIF-2a inh -6.
For C[N+](C)(C)CC1CCCc2ccccc2C1=O (stereo not drawn) the results were KKLEB cytotox -8, Peg3 prom inh 24, TRPM1 prom inh -2, Shn3 inh set2 1, CF NFkB block 30 and HIF-2a inh 10.
Screening C[N+]1(C)[C@@H]2CC[C@H]1CC(OC(=O)C(c1ccccc1)c1ccccc1)C2 (stereo partly drawn) returned KKLEB cytotox 1, Peg3 prom inh 12, TRPM1 prom inh 1, Shn3 inh set2 -12, CF NFkB block -2 and HIF-2a inh 12.
`CC1CN(c2ccccn2)C(C)CN1C(=O)C(O)(c1ccccc1)c1ccccc1` (stereo not drawn) gave KKLEB cytotox -6, Peg3 prom inh 13, TRPM1 prom inh 3, Shn3 inh set2 21, CF NFkB block -8 and HIF-2a inh 7.
Screening Cc1[nH]nc2ccc(-c3cncc(OC[C@@H](N)Cc4c[nH]c5ccccc45)c3)cc12 returned KKLEB cytotox -87*, Peg3 prom inh 100*, TRPM1 prom inh 91*, Shn3 inh set2 96*, CF NFkB block 85* and HIF-2a inh 75*.
For CCOC(=O)c1c(C)n(Cc2ccccc2)c2ccc(OCC(O)CNC(C)(C)C)cc12 (stereo not drawn) the results were KKLEB cytotox -12, Peg3 prom inh 5, TRPM1 prom inh 3, Shn3 inh set2 3, CF NFkB block 19 and HIF-2a inh 4.
For Cc1cc2c(C(C)C)c(O)c(O)c(C=O)c2c(O)c1-c1c(C)cc2c(C(C)C)c(O)c(O)c(C=O)c2c1O the results were KKLEB cytotox -53*, Peg3 prom inh 94*, Shn3 inh set2 92*, CF NFkB block 62* and HIF-2a inh 89*.
For Cc1cc(-c2ccccc2)cc(-c2ccccc2)[n+]1CCc1ccccc1 the results were KKLEB cytotox 4, Peg3 prom inh -36, TRPM1 prom inh 65*, Shn3 inh set2 76, CF NFkB block -13 and HIF-2a inh -30.

Source: PubChem (several laboratories)
